Assay results: article PMC7862700, “An all-to-all approach to the identification of sequence-specific readers for epigenetic DNA modifications on cytosine”

How the values were obtained:
Experiment in all cases: DAPPL (digital affinity profiling via proximity ligation, sequencing); 10 mM Tris-HCl pH 7.5, 50 mM NaCl, 1 mM DTT, 4% glycerol, room temperature, 30 min; GST-TFs on glutathione beads, 16-mer random dsDNA library, 0.1% formaldehyde crosslink after washing; high values mean tight binding
Conditions in all cases: protein: recombinant; tags: N-terminal GST; dsDNA, one strand shown
[1] = biological target: T1, FLI1 (Homo sapiens, UniProt Q01543 1-452)
T1 sequence: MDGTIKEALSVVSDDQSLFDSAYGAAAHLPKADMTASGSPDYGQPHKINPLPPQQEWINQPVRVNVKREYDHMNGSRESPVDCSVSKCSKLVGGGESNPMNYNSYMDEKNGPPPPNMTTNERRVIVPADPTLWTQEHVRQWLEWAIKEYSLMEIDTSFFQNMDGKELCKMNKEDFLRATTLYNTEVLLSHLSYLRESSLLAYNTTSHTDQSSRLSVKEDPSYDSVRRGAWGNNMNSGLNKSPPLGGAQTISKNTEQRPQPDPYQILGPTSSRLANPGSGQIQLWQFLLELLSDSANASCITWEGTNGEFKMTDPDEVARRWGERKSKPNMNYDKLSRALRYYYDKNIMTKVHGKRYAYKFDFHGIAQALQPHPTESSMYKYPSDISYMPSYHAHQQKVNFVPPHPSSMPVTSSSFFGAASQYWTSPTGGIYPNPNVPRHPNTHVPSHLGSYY
Outline: (§1)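 Binding signal is defined as a hexamer's read frequency for one factor over its frequency for the tag-only sample. To obtain reads, GST-fused human transcription factors were expressed in yeast, captured on glutathione beads, barcoded with DNA and pooled with that sample. Pools met 200 nmole of a 16-mer random double-stranded DNA library in Tris/NaCl/DTT/glycerol buffer for 30 min at room temperature before washing, 0.1% formaldehyde crosslinking, proximity ligation (BsaI/T4 ligase, 1 h, 37 °C), PCR and Illumina NextSeq500 sequencing.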

[2] = biological target: T2, ELK1 (Homo sapiens, UniProt P19419 1-428)
T2 sequence: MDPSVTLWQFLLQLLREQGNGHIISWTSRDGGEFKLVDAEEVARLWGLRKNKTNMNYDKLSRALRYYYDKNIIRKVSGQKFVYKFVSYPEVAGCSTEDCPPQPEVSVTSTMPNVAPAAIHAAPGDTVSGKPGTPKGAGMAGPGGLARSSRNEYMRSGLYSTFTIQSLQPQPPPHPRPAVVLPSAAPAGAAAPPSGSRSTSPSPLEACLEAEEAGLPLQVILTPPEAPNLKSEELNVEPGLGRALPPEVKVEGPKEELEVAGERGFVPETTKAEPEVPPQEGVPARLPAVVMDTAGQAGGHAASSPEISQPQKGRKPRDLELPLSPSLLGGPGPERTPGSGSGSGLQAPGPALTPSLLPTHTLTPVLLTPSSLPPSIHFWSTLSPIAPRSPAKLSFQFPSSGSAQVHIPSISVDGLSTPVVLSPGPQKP
Outline: as §1

[3] = biological target: T3, GABPA (Homo sapiens, UniProt Q06546 1-454)
T3 sequence: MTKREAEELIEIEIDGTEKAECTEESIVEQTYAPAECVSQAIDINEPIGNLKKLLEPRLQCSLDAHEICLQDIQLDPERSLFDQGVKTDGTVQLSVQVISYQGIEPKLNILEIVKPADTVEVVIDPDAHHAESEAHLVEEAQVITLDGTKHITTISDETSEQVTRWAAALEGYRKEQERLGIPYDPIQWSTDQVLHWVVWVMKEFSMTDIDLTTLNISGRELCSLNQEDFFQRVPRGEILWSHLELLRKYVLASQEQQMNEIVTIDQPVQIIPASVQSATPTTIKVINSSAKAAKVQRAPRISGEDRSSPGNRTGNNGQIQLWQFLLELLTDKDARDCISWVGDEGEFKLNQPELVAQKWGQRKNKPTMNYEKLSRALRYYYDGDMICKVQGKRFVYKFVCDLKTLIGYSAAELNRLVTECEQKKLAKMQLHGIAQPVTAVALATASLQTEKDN
Outline: as §1

[4] = biological target: T4, ERG (Homo sapiens, UniProt P11308 1-479)
T4 sequence: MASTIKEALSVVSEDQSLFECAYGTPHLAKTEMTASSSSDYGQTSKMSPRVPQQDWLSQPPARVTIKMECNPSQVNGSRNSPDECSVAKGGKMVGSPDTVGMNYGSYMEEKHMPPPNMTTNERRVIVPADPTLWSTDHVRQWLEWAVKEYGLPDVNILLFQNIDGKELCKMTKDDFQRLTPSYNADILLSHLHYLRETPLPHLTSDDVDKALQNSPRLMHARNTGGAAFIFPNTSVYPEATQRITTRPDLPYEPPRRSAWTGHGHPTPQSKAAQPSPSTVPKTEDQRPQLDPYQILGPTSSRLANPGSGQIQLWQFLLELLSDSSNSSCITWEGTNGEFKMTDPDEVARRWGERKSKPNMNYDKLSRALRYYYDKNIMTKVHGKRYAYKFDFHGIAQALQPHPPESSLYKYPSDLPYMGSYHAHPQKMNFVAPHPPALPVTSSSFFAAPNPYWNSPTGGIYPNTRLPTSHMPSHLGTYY
Outline: as §1

[5] = biological target: ELF1 (Homo sapiens, UniProt P32519 1-619)
Chain of ELF1 (P32519 whole entry): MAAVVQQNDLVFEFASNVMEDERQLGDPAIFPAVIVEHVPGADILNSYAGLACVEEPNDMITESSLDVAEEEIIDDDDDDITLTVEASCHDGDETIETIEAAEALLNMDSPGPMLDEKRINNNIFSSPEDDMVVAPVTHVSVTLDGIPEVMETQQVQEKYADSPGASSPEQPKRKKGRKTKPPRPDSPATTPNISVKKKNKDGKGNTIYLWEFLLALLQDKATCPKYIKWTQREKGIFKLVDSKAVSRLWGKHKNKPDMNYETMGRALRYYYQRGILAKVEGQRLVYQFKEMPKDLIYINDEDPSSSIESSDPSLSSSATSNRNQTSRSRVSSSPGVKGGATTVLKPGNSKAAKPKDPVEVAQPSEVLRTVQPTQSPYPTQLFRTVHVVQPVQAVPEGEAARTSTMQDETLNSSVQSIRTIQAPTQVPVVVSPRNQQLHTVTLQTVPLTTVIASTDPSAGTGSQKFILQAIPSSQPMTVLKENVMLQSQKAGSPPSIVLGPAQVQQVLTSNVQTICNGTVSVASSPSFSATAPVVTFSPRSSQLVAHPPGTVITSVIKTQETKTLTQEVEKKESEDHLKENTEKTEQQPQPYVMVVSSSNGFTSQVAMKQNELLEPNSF
Outline: as §1

[6] = biological target: T5, EHF (Homo sapiens, UniProt Q9NZC4 1-300)
T5 sequence: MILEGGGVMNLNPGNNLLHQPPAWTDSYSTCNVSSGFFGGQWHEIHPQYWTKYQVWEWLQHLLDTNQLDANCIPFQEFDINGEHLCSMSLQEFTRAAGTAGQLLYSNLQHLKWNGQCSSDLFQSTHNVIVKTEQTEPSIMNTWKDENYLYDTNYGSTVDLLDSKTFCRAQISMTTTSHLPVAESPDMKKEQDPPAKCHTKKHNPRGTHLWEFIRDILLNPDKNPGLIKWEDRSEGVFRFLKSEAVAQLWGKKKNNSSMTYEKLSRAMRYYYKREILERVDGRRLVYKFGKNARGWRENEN
Outline: as §1

[7] = biological target: SPI1 (Homo sapiens, UniProt P17947 1-270)
Outline: as §1

[8] = biological target: SPIB (Homo sapiens, UniProt Q01892 1-262)
Chain of SPIB (Q01892 whole entry): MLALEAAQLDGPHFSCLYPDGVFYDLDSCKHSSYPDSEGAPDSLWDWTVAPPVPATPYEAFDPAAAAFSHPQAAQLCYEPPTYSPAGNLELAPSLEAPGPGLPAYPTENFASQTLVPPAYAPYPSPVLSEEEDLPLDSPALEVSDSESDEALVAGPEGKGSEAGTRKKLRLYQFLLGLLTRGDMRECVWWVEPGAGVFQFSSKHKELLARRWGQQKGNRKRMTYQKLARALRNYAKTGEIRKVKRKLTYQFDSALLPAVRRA
Outline: as §1

[9] = biological target: ETV5 (Homo sapiens, UniProt P41161 1-510)
Chain of ETV5 (P41161 whole entry): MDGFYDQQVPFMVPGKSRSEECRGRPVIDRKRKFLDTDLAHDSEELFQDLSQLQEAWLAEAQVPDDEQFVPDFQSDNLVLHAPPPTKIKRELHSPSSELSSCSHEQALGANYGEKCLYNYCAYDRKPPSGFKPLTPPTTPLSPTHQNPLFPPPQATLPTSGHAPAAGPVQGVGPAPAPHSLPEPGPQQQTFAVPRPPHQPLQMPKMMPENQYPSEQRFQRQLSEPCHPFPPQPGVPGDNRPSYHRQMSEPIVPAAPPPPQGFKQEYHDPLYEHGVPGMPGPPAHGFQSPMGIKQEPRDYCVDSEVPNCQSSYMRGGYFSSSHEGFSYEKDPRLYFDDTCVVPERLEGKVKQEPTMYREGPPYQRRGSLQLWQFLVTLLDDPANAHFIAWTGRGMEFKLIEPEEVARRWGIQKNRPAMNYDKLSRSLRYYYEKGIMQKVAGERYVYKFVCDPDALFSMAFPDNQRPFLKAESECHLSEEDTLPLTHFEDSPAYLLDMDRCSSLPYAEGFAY
Outline: as §1

[10] = biological target: ELF4 (Homo sapiens, UniProt Q99607 1-663)
Chain of ELF4 (Q99607 whole entry): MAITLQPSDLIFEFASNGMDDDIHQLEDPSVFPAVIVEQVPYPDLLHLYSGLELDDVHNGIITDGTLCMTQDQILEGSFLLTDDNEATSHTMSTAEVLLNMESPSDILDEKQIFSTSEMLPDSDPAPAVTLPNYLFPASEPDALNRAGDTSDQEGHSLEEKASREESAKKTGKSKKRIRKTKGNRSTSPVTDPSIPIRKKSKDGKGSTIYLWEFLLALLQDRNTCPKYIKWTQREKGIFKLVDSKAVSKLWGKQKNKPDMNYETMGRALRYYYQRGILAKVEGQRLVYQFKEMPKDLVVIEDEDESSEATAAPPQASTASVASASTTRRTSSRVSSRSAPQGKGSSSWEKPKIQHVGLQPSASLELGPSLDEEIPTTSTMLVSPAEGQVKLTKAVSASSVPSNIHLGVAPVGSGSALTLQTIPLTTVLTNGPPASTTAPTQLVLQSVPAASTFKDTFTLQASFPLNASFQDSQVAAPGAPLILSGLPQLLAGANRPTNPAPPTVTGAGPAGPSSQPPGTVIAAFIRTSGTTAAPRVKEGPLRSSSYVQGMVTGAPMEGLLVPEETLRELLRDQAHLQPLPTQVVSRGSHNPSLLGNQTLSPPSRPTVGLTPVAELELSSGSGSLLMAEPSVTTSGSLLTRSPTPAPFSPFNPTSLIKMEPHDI
Outline: as §1

[11] = biological target: T6, ETV2 (Homo sapiens, UniProt O00321 1-342)
T6 sequence: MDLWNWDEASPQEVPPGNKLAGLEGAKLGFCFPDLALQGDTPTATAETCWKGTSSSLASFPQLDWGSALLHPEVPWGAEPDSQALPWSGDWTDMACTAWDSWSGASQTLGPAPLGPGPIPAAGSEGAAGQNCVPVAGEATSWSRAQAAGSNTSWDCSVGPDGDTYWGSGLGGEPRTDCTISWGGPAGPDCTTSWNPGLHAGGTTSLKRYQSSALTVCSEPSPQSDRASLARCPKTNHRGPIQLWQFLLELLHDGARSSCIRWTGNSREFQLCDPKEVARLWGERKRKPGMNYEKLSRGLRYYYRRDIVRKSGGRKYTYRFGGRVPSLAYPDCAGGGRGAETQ
Outline: as §1

[12] = biological target: T7, ELF3 (Homo sapiens, UniProt P78545 1-371)
T7 sequence: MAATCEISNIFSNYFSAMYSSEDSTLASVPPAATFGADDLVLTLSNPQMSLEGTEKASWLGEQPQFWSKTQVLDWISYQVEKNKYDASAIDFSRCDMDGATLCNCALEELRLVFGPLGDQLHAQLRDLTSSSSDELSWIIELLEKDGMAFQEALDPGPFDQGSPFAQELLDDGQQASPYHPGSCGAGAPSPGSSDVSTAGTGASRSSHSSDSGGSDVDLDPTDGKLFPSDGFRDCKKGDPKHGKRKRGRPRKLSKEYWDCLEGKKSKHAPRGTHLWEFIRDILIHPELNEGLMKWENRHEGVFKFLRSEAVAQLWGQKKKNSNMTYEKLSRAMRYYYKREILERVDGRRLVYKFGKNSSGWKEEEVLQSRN
Outline: as §1

[13] = biological target: T8, ERF (Homo sapiens, UniProt P50548 1-548)
T8 sequence: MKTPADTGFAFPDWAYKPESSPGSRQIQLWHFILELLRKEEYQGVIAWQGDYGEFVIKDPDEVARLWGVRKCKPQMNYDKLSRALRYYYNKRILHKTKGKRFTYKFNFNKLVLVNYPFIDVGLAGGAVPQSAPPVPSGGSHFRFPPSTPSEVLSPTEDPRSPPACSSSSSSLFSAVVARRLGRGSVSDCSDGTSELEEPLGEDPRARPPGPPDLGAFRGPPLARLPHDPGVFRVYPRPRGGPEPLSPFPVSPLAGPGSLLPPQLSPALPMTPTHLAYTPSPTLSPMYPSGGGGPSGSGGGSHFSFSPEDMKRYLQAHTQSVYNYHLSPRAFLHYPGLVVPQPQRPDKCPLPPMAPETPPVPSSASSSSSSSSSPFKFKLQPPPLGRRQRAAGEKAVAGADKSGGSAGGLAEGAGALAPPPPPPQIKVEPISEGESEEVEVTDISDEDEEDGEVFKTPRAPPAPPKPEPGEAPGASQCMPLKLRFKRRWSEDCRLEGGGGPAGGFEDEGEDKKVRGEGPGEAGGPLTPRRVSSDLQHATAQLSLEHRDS
Outline: as §1

[14] = biological target: T9, ETV3L (Homo sapiens, UniProt Q6ZN32 1-361)
T9 sequence: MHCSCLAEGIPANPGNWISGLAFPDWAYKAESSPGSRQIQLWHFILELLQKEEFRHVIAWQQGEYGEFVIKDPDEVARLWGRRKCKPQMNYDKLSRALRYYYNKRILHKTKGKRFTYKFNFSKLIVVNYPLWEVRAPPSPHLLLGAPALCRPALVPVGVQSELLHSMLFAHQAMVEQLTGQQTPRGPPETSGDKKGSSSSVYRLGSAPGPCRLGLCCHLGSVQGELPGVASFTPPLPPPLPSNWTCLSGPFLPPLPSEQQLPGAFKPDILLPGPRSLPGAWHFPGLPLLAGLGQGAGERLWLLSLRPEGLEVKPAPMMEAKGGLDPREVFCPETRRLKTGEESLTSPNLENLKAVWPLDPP
Outline: as §1

[15] = biological target: T10, ETS2 (Homo sapiens, UniProt P15036 1-469)
T10 sequence: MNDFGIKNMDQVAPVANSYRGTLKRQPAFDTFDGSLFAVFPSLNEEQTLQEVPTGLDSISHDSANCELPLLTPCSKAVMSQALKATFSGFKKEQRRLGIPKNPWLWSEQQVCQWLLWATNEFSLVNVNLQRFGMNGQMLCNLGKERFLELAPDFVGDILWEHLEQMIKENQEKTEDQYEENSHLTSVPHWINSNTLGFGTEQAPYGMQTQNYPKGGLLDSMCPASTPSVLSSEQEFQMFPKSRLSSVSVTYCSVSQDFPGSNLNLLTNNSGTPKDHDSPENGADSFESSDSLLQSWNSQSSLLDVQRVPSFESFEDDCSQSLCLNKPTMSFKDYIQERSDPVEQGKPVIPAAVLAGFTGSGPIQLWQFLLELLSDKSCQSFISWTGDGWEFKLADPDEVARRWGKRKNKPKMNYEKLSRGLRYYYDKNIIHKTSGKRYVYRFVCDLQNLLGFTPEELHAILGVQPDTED
Outline: as §1

[16] = biological target: ETV6 (Homo sapiens, UniProt P41212 1-452)
Chain of ETV6 (P41212 whole entry): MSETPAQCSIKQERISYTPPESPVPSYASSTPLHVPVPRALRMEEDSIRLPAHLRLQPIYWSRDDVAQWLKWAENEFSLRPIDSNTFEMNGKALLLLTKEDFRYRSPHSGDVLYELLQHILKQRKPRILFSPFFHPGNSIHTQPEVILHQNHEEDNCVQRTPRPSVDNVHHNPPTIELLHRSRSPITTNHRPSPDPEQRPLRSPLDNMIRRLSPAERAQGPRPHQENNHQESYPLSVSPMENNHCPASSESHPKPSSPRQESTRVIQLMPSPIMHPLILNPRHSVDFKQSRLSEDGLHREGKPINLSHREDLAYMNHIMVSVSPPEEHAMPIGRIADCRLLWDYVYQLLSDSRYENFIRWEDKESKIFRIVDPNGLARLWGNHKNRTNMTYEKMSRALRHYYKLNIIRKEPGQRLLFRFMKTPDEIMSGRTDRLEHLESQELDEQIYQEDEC
Outline: as §1

[17] = biological target: ETV1 (Homo sapiens, UniProt P50549 1-477)
Chain of ETV1 (P50549 whole entry): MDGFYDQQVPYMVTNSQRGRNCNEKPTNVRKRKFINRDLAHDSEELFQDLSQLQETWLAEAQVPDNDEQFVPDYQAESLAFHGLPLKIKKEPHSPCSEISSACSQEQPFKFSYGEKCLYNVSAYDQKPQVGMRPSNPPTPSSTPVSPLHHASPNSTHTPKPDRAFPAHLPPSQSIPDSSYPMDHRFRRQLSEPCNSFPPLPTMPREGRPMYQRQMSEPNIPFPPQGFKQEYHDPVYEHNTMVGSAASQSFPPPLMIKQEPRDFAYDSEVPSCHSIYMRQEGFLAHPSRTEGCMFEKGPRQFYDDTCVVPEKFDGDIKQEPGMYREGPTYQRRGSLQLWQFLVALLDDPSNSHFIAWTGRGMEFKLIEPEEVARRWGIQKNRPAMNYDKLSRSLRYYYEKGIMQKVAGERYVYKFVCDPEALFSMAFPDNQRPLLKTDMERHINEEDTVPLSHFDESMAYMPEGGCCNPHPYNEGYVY
Outline: as §1

[18] = biological target: T11, ETV7 (Homo sapiens, UniProt Q9Y603 1-341)
T11 sequence: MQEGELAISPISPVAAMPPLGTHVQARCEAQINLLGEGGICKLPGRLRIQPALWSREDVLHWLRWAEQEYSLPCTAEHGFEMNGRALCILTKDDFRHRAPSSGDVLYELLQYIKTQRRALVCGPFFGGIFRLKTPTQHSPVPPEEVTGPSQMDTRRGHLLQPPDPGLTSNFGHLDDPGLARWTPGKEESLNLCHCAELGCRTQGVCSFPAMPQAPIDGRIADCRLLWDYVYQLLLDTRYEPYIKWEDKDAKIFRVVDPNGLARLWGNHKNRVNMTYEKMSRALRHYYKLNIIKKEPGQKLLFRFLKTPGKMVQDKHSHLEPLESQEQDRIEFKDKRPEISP
Outline: as §1

[19] = biological target: T12, ETV3 (Homo sapiens, UniProt P41162-2 1-143)
T12 sequence: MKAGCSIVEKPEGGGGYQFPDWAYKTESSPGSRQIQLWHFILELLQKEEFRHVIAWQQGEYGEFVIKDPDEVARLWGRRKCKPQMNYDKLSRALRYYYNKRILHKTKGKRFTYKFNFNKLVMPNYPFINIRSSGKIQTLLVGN
Outline: as §1

Sequence	binding signal [1]	binding signal [2]	binding signal [3]	binding signal [4]	binding signal [5]	binding signal [6]	binding signal [7]	binding signal [8]	binding signal [9]	binding signal [10]	binding signal [11]	binding signal [12]	binding signal [13]	binding signal [14]	binding signal [15]	binding signal [16]	binding signal [17]	binding signal [18]	binding signal [19]
GCCCAA	1.04 fold enrichment (6-mer frequency, TF over GST control)	1.08 fold enrichment (6-mer frequency, TF over GST control)	1.14 fold enrichment (6-mer frequency, TF over GST control)	1.06 fold enrichment (6-mer frequency, TF over GST control)	1.09 fold enrichment (6-mer frequency, TF over GST control)	1 fold enrichment (6-mer frequency, TF over GST control)	1.01 fold enrichment (6-mer frequency, TF over GST control)	1.06 fold enrichment (6-mer frequency, TF over GST control)	1.1 fold enrichment (6-mer frequency, TF over GST control)	1.12 fold enrichment (6-mer frequency, TF over GST control)	1.24 fold enrichment (6-mer frequency, TF over GST control)	1.05 fold enrichment (6-mer frequency, TF over GST control)	1.08 fold enrichment (6-mer frequency, TF over GST control)	1.04 fold enrichment (6-mer frequency, TF over GST control)	1.09 fold enrichment (6-mer frequency, TF over GST control)	1.02 fold enrichment (6-mer frequency, TF over GST control)	–	–	–
ATGCCA	1.01 fold enrichment (6-mer frequency, TF over GST control)	1.06 fold enrichment (6-mer frequency, TF over GST control)	1.02 fold enrichment (6-mer frequency, TF over GST control)	1.04 fold enrichment (6-mer frequency, TF over GST control)	1.07 fold enrichment (6-mer frequency, TF over GST control)	1.05 fold enrichment (6-mer frequency, TF over GST control)	–	1.03 fold enrichment (6-mer frequency, TF over GST control)	1.05 fold enrichment (6-mer frequency, TF over GST control)	1.09 fold enrichment (6-mer frequency, TF over GST control)	1.06 fold enrichment (6-mer frequency, TF over GST control)	1.09 fold enrichment (6-mer frequency, TF over GST control)	1 fold enrichment (6-mer frequency, TF over GST control)	1.02 fold enrichment (6-mer frequency, TF over GST control)	1.03 fold enrichment (6-mer frequency, TF over GST control)	1.05 fold enrichment (6-mer frequency, TF over GST control)	1.02 fold enrichment (6-mer frequency, TF over GST control)	1.08 fold enrichment (6-mer frequency, TF over GST control)	1.13 fold enrichment (6-mer frequency, TF over GST control)
